# Laboratory results as given in PubChem BioAssay (Tox21).
# Where “and” joins values, the source holds several entries; their conditions need not be identical. Equal values may be shown once. Inconclusive results are not listed. Calls of active or inactive are those of the source. Calls follow the shape of the dose curve; as a rule, active = well fitted inhibition curve with a large enough effect in the repeat runs; inconclusive = weak or mixed curves; inactive = no such curve, though single readings can be large or run the other way.
# Target: Cytochrome P450 2C19 (Homo sapiens) (UniProt P33261)
# Sequence (P33261 whole entry, looked up): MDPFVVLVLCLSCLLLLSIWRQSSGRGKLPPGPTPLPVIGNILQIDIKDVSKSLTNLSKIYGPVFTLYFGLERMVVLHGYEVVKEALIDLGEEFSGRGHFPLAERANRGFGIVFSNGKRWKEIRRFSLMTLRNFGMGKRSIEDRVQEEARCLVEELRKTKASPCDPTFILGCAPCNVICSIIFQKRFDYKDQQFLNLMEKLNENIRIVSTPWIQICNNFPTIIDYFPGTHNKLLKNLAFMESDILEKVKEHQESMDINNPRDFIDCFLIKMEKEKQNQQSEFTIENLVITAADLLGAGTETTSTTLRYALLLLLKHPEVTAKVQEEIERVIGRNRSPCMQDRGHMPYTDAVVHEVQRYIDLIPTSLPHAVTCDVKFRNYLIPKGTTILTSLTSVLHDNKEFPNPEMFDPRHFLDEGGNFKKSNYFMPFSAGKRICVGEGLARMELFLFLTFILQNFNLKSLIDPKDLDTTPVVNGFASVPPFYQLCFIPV
# Assay: Cytochrome P450 Family 2 Subfamily C Member 19 (CYP2C19) small molecule antagonists: luciferase reporter qHTS assay (AID 1671197); also: nearly all actives have a fitted effect of over 65% in size
# Conditions: P450-Glo CYP2C19 enzyme, luciferin luminescence, 1 h; series mostly up to 52.9 µM; activity change, negative = inhibition: at the top concentration
# Procedure, shortened: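 CYP2C19 P450-Glo, 1536-well qHTS. Cpd + enzyme/proluciferin substrate 10 min RT; + NADPH regen, 37C 1 h; stop with luciferin detection reagent, 20 min RT, luminescence (RLU). Pos ctrl ketoconazole.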
# % is scaled to controls: 0 for no effect and ±100 for the full control effect; potency is read from the fitted curve at half-maximal effect.
Compound,"activity change, negative = inhibition",Potency
CCC1=C[C@@H]2CN(C1)Cc1c([nH]c3ccccc13)[C@@](C(=O)OC)(c1cc3c(cc1OC)N(C)[C@H]1[C@@](O)(C(=O)OC)[C@H](OC(C)=O)[C@]4(CC)C=CCN5CC[C@]31[C@@H]54)C2,12.2% (inactive),
CCN1/C(=C/C=C/c2sc3ccccc3[n+]2CC)Sc2ccccc21,,19 µM (active)
Cc1ccc(O)c(C(C)(C)C)c1,,35.5 µM (active) and 35.6 µM (active)
O=C1CCCCCN1SSN1CCCCCC1=O,,35.6 µM (active)
C[n+]1cc2c3c(ccc2c2ccc4cc5c(cc4c21)OCO5)OCO3,,1.07 µM (active)
CC1=C(/C=C/C(C)=C/C=C/C(C)=C/C=O)C(C)(C)CCC1,,39.7 µM (active)
CCc1cc(Cc2cc(CC)c(N)c(CC)c2)cc(CC)c1N,,0.71 µM (active)
O=C(O)c1cc(O)c2c(c1)C(=O)c1cccc(O)c1C2=O,-6.75% [at 115 µM] (inactive),
CCCCCCCCCCCC(=O)NCCCN(C)C,,20 µM (active)
CNCc1cc(F)ccc1Oc1ccc(Cl)c(Cl)c1,,2.52 µM (active)
O=[N+]([O-])c1cc(Cl)c(Cl)c(Cl)c1Cl,,39.8 µM (active)
CCCCCCCCCCCCCCCCCC[N+](C)(C)C,,89.6 µM (active)
C=CC(=O)OCC(CO)(COC(=O)C=C)COC(=O)C=C,,25.3 µM (active) and 22.4 µM (active)
CO[Si](CCCNc1ccccc1)(OC)OC,-9% [at 115 µM] (inactive),
CCCCN(CCCC)C(=O)N(CCCC)CCCC,3.22% [at 115 µM] (inactive),
CS(=O)(=O)CCNCc1ccc(-c2ccc3ncnc(Nc4ccc(OCc5cccc(F)c5)c(Cl)c4)c3c2)o1,,8.71 µM (active)
CCc1oc2ccccc2c1C(=O)c1cc(Br)c(O)c(Br)c1,9.36% (inactive),
O=C(Nc1cccc(Cl)c1)OCC#CCCl,,8.94 µM (active)

Compound,"activity change, negative = inhibition",Potency
O=C(OC[C@H]1O[C@@H](OC(=O)c2cc(O)c(O)c(OC(=O)c3cc(O)c(O)c(O)c3)c2)[C@H](OC(=O)c2cc(O)c(O)c(OC(=O)c3cc(O)c(O)c(O)c3)c2)[C@@H](OC(=O)c2cc(O)c(O)c(OC(=O)c3cc(O)c(O)c(O)c3)c2)[C@@H]1OC(=O)c1cc(O)c(O)c(OC(=O)c2cc(O)c(O)c(O)c2)c1)c1cc(O)c(O)c(OC(=O)c2cc(O)c(O)c(O)c2)c1,-1.97% [at 23.6 µM] (inactive),
CCN(CCC#N)c1ccc(N=Nc2c(Cl)cc([N+](=O)[O-])cc2Cl)cc1,-10.1% [at 115 µM] (inactive),
CCOC(=O)O[C@H](C)OC(=O)c1ccc2c(c1)cc(C(=O)NC1CCN(C(C)C)CC1)n2Cc1cc(-c2ccc(Cl)s2)on1,,46.9 µM (active)
S=c1[nH]c2ccccc2s1,,11.2 µM (active)
Cc1nc(-c2ccc3c(c2)CCN(CCC2CCC(NC(=O)/C=C/c4ccc(F)cc4)CC2)CC3)no1 (stereo not given),-5.02% (inactive),
CC[C@@]1(O)C(=O)OCc2c1cc1n(c2=O)Cc2c-1nc1ccccc1c2/C=N/OC(C)(C)C,-7.66% (inactive),
N=C1N=C(N)c2cc3ccccc3cc21,,79.6 µM (active)
O=C(O)c1c(Cl)cccc1Cl,,34.9 µM (active)
CCCCCCCCCCCCCCCC(=O)OC[C@H](O)[C@H]1OC(=O)C(O)=C1O,,79.6 µM (active)
CC(C)c1ccc2c(c1)CC[C@H]1[C@](C)(CN)CCC[C@]21C,,7.1 µM (active)
CCC(C)(C)C1CCCCC1OC(C)=O (stereo not given),-8.57% [at 115 µM] (inactive),
CCCCCCCCNC(C)C(O)c1ccc(SC(C)C)cc1 (stereo not given),,19.5 µM (active)
O=C(OCC1CO1)C1CCCCC1C(=O)OCC1CO1 (stereo not given),,56.5 µM (active)
CCCCCCCC(=O)[O-].CCCCCCCC(=O)[O-].[Zn+2],-0.532% (inactive),
CSc1ccc2c(c1)C(N1CCN(C)CC1)Cc1ccccc1S2 (stereo not given),,34.7 µM (active)
CC(C)(C)C(=O)OCOC(=O)C1N2C(=O)CC2S(=O)(=O)C1(C)C (stereo not given),-2.16% (inactive),
Clc1ccc2cc3ccccc3cc2c1,,79.6 µM (active)
